For 31 compounds, outcome results are on record in PubChem BioAssay AID687028 (Broad Institute, 2013).

Each structure is given as a SMILES string. In all, about 1,400 compounds went through this assay and about 55 (4%) were called active. How the calls were made is not given here. Only a sample is shown. A call without a number means that no potency is given here. Potency and affinity values are given separately.

The nature of the assay: viability loss in A549 cells – cell-based, plate reader, cherry-pick samples, cytotoxicity control, dose response (AID 687028).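 Further: cells incubated with compound for three days before reading.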 The following applies: series mostly up to 19.5 µM.
As to `Cn1cc(CC(=O)Nc2ccc(Nc3cccnc3)cc2)c2ccccc21`, the result was inactive.
The value for `CCC(=O)N1CC[C@@H]2[C@H](CO)Nc3ccc(-c4cccc(C#N)c4)cc3[C@@H]21` was “inactive”; that for `O=S(=O)(c1ccc(F)cc1)N1CC[C@@H]2[C@H]1c1cc(-c3ccc(F)cc3)ccc1N[C@@H]2CO` was “inactive”.
The value for `CCCCN(C(=O)c1ccc2c(c1)NC(=O)CS2)c1ccccc1` was “inactive”; that for `O=C(OCc1ccccc1)N1CCCC2CC1c1ccccc12` (stereo unspecified) was “inactive”; that for `C[C@H](NC(=O)[C@@H]1CCCN1C(=O)OC(C)(C)C)c1ccccc1` was “inactive”.
Take `CC1CCC(CN2CCN=C2Nc2ccccc2)CC1` (stereo unspecified): the outcome was inactive.
The value for `COc1cc(-c2cnc3c(NC(C)=O)cc(-c4ccccc4CN(C)C)cn23)cc(OC)c1OC` was “inactive”; that for `COc1ccc(-c2oc3ccc(-c4cc(OC)c(OC)c(OC)c4)cc3c2-c2ccc(OC)nc2)cc1` was “inactive”; that for `O=C(C1CCCN(S(=O)(=O)c2cccnc2)C1)N1CCN(c2ccccn2)CC1` (stereo unspecified) was “inactive”.
For `CCC(C)CN1C(=O)CSCC1(C)C(=O)Nc1ccc2c(c1)OCCO2` (stereo unspecified), the outcome was inactive.
The value for `C[C@H](CO)N1C[C@H](C)[C@@H](CN(C)C(=O)CCCN(C)C)OCCCC[C@H](C)Oc2ccc(NC(=O)CCCN(C)C)cc2C1=O` was “inactive”; that for `CS(=O)(=O)N1[C@@H]2CNC[C@H]1C2c1ccc(-c2ccccc2)cc1` (stereo partly specified) was “inactive”.
On to `COc1cccc(-c2ccc(C3[C@@H]4CN(S(=O)(=O)c5cn(C)cn5)C[C@H]3N4)cc2)c1` (stereo partly specified), for which the outcome was inactive.
Then `O=C(NC1CCCCC1)[C@@H]1[C@@H](CO)[C@@H]2Cn3c(cccc3=O)[C@H]1N2Cc1cccnc1`, with “inactive”; and `CN(Cc1nccs1)C(=O)c1ccc(OC2CCN(Cc3ccccn3)CC2)cc1`, with “inactive”; and `COc1ccc(NC(=O)N[C@@H]2CC[C@@H](CCNS(=O)(=O)c3cccc(Cl)c3)O[C@@H]2CO)cc1`, with “inactive”.
For the compound `COc1ccc(NC(=O)N[C@H]2CC[C@@H](CCn3cc(C4(O)CCCC4)nn3)O[C@@H]2CO)cc1`, the compound was called inactive.
For the compound `O=C(NCCc1ccccc1)c1ccccc1NC(=O)C1CCCCC1C(=O)O` (stereo unspecified), the call was inactive.
On to `Cc1ccc(OCC(=O)NC2CCSc3ccccc32)cc1` (stereo unspecified), for which the call was inactive.
As to `CC1CC2=C(C(=O)O1)C(c1ccc(Cl)cc1)Nc1ccccc1N2` (stereo unspecified), the result was inactive.
The value for `COc1ccc(C#Cc2ccc([C@H]3[C@@H](CO)N4CCCCN(S(=O)(=O)c5ccccc5)C[C@@H]34)cc2)cc1` was “inactive”.
Regarding `C[C@H](CO)N1C[C@H](C)[C@@H](CN(C)Cc2ccc(Oc3ccccc3)cc2)Oc2ccc(NC(=O)Cn3cnnn3)cc2CC1=O`, the compound was called inactive.
With `C[C@@H]1CCCCO[C@@H](CN(C)S(C)(=O)=O)[C@H](C)CN([C@@H](C)CO)C(=O)c2cc(NS(=O)(=O)c3ccc(Cl)cc3)ccc2O1`, the outcome was inactive.
The value for `C[C@H](CO)N1C[C@H](C)[C@@H](CN(C)C(=O)Cc2ccccc2)OCCCC[C@H](C)Oc2ccc(NS(=O)(=O)c3ccc(F)cc3)cc2C1=O` was “inactive”; that for `C[C@@H]1CN([C@H](C)CO)C(=O)c2cc(NC(=O)c3ccncc3)ccc2O[C@@H](C)CCCCO[C@H]1CN(C)Cc1ccc(Cl)c(Cl)c1` was “inactive”.
Then `C[C@@H]1CCCCO[C@@H](CN(C)Cc2ccccc2)[C@@H](C)CN([C@H](C)CO)C(=O)c2cc(NC(=O)c3ccccc3)ccc2O1`, with “inactive”; and `C[C@@H]1CCCCO[C@@H](CN(C)S(=O)(=O)c2ccc(F)cc2)[C@@H](C)CN([C@H](C)CO)C(=O)c2cc(NC(=O)Nc3ccc(C(F)(F)F)cc3)ccc2O1`, with “inactive”.
The value for `Cc1ccc(S(=O)(=O)N(C)C[C@@H]2OCCCC[C@H](C)Oc3ccc(NS(=O)(=O)c4c(C)noc4C)cc3C(=O)N([C@H](C)CO)C[C@H]2C)cc1` was “inactive”; that for `Cc1ccc(S(=O)(=O)N(C)C[C@@H]2OCCCC[C@H](C)Oc3ccc(NS(=O)(=O)c4c(C)noc4C)cc3C(=O)N([C@@H](C)CO)C[C@@H]2C)cc1` was “inactive”.
In the case of `C[C@@H]1CCCCO[C@@H](CN(C)C(=O)c2ccccc2)[C@@H](C)CN([C@@H](C)CO)C(=O)c2cc(NS(=O)(=O)c3ccc(F)cc3)ccc2O1`, the compound was called inactive.
